In the supplement of paper PMC10849652:
The full data set covers some 8,800 targets. This sample favours those with a hit. About 0.5% of all pairs of compound and target were hits.

Key:
Assay in all cases: log2 fold change, soluble protein after heating vs DMSO (PISA); higher = thermal stabilisation; K562 lysate, 10 uM; active = over 0.2 and 3.5 SD of the protein, either way, in both replicates (recomputed)
[1] = compound: C1=CC=C(C=C1)[C@H](COC2=CC3=C(C=C2)NC(=O)N3)NC(=O)C4=CC=CN(C4=O)CC5=CC(=C(C=C5)F)F
Method in brief: (§1)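 To prepare the extract, K562 pellets were dounce-homogenised in PBS pH 7.4 with 1 mM MgCl2, giving crude material at 1 mg/mL protein. This was treated with 10 μM compound for 30 min, then heated in aliquots for 3 min over 48°C-58°C before pooling and addition of NP-40 to 0.5% at 4°C. Centrifugation at 21,000xg for 90 min left soluble protein in the supernatant, which TMTpro 16plex LC-MS/MS quantified with equalised channel sums. Results are log-two fold changes in thermal stability compared with solvent controls, from duplicates.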

[2] = compound: CC1=C(SC2=C1C(=N[C@H](C3=NN=C(N32)C)CC(=O)N)C4=CC=C(C=C4)Cl)C
Method in brief: as §1

[3] = compound: CC1=C2C(=CC=C1)N=C(N(C2=O)C3=CC=CC=C3C)CN4C=NC5=C(N=CN=C54)N
Method in brief: as §1

[4] = compound: Cc1sc2c(c1C)C(c1ccc(Cl)cc1)=N[C@@H](CC(=O)OC(C)(C)C)c1nnc(C)n1-2
Method in brief: as §1

[5] = compound: c1ccc([C@@H]2C[C@H]2NC2CCNCC2)cc1
Method in brief: as §1

Measured: log2 fold change

SRSF9 (UniProt Q13242)
Chain of UniProt Q13242 (Q13242 whole entry, looked up): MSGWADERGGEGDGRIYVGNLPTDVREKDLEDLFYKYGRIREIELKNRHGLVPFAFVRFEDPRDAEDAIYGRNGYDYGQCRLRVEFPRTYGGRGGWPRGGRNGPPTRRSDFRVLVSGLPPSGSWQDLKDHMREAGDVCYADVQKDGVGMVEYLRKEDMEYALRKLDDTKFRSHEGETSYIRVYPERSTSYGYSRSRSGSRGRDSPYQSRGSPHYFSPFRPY
inactive: [1] 0.015 | [2] 0.024 | [3] -0.076 | [4] 0.06 | [5] -0.014

SFR1 isoform 2 (UniProt Q86XK3)
Chain of UniProt Q86XK3 (Q86XK3 whole entry, looked up): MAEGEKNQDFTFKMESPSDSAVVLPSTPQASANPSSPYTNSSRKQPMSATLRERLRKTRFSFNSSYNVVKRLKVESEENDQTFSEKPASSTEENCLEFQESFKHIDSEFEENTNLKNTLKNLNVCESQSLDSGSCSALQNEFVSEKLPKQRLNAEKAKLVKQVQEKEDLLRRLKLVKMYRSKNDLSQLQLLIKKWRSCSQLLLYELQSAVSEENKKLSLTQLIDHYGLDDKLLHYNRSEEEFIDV
inactive: [1] -0.035 | [2] -0.005 | [3] -0.01 | [4] 0 | [5] 0.072

SULT1A1 (UniProt P50225)
Chain of UniProt P50225 (P50225 whole entry, looked up): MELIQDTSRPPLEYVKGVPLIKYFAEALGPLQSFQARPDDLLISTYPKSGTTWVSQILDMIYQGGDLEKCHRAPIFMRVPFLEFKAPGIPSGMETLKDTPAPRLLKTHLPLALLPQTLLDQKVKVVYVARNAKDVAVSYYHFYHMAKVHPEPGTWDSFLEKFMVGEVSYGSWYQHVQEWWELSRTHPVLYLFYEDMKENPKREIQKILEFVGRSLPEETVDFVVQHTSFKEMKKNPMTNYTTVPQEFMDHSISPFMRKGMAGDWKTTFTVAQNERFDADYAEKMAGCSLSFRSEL
inactive: [1] -0.022 | [2] -0.02 | [3] 0 | [4] 0.051 | [5] 0.088

SQLE (UniProt Q14534)
Chain of UniProt Q14534 (Q14534 whole entry, looked up): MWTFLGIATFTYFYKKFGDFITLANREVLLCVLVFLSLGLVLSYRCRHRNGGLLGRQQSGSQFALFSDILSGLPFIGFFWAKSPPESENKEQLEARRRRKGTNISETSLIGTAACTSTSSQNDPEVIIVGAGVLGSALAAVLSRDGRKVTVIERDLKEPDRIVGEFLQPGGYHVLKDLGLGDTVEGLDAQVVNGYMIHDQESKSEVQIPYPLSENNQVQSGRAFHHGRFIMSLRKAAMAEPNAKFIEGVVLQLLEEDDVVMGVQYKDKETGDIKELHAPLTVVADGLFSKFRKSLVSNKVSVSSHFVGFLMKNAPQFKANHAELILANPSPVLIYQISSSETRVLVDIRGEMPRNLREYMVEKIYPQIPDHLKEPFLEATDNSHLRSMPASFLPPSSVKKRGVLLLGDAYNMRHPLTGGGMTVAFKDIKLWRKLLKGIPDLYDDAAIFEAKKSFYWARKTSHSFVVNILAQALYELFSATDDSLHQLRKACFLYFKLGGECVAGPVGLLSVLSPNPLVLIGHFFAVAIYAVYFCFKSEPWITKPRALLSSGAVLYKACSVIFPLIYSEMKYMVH
inactive: [1] 0.044 | [2] 0.054 | [3] -0.099 | [4] 0.012 | [5] 0.031

SPNS1 (UniProt Q9H2V7)
Chain of UniProt Q9H2V7 (Q9H2V7 whole entry, looked up): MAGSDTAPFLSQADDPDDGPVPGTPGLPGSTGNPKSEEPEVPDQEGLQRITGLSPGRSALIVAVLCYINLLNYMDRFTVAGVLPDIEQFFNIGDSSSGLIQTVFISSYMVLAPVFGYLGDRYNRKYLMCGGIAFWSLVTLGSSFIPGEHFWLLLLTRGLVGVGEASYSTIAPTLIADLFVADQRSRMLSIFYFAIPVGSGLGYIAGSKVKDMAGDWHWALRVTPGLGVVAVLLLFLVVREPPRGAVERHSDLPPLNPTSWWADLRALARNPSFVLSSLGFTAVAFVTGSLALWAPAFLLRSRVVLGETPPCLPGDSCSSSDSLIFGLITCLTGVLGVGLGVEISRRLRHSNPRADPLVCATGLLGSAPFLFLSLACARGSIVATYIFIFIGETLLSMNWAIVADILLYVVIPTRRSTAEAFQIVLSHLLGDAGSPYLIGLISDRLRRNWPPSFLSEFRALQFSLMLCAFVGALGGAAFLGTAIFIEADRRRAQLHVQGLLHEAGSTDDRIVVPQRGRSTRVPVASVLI
inactive: [1] 0.05 | [2] 0.017 | [3] 0.023 | [4] -0.076 | [5] -0.019

SLU7 (UniProt O95391)
Chain of UniProt O95391 (O95391 whole entry, looked up): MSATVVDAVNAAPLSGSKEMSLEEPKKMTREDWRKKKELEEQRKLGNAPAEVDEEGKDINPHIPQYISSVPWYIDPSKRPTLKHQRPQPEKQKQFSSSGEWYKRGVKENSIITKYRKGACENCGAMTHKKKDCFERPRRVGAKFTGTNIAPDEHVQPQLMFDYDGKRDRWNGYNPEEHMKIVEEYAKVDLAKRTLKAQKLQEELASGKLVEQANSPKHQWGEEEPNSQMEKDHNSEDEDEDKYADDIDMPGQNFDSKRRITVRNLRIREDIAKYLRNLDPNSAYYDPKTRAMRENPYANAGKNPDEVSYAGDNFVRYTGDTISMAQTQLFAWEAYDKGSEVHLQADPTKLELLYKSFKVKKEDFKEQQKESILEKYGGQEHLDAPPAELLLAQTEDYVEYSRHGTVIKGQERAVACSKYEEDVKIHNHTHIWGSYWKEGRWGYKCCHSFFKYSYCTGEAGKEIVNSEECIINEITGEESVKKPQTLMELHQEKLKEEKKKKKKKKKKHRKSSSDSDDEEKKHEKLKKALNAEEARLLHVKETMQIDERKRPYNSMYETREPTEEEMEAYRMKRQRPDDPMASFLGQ
inactive: [1] -0.015 | [2] 0.041 | [3] 0.045 | [4] -0.028 | [5] -0.16

SRP54 (UniProt P61011)
Chain of UniProt P61011 (P61011 whole entry, looked up): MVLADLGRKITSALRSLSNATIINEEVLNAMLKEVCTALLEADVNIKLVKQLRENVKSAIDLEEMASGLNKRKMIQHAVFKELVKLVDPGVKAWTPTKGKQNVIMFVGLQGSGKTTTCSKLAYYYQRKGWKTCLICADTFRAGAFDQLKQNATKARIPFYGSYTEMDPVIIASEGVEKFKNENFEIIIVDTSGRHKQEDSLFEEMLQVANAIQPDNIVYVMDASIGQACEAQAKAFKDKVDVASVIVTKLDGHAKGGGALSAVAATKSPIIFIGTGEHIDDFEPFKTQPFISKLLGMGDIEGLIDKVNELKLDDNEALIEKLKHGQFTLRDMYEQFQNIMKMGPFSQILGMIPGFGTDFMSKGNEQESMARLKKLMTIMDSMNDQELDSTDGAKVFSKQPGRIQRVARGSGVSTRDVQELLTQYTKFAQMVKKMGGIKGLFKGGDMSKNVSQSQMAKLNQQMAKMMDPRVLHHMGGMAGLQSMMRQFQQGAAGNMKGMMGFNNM
inactive: [1] 0.023 | [2] 0.001 | [3] 0.03 | [4] 0.06 | [5] 0.049

SLC19A1 (UniProt P41440)
Chain of UniProt P41440 (P41440 whole entry, looked up): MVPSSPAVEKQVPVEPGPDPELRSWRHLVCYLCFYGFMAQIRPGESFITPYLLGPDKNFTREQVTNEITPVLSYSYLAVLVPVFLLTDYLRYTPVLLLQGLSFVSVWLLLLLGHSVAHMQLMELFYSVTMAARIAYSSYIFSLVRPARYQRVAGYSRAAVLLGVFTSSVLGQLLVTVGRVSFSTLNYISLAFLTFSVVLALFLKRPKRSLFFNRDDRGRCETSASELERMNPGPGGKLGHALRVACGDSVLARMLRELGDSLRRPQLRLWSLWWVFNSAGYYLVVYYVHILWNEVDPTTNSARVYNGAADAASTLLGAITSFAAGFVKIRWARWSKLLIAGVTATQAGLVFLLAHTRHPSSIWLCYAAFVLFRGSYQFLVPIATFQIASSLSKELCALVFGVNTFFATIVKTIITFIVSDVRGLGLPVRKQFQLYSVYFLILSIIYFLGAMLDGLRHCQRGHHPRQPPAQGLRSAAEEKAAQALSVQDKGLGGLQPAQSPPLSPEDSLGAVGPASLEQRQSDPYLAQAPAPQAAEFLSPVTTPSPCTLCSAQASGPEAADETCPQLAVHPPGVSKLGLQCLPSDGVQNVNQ
inactive: [1] 0.017 | [2] -0.022 | [3] -0.056 | [4] -0.12 | [5] -0.176

TARDBP (UniProt Q13148)
Chain of UniProt Q13148 (Q13148 whole entry, looked up): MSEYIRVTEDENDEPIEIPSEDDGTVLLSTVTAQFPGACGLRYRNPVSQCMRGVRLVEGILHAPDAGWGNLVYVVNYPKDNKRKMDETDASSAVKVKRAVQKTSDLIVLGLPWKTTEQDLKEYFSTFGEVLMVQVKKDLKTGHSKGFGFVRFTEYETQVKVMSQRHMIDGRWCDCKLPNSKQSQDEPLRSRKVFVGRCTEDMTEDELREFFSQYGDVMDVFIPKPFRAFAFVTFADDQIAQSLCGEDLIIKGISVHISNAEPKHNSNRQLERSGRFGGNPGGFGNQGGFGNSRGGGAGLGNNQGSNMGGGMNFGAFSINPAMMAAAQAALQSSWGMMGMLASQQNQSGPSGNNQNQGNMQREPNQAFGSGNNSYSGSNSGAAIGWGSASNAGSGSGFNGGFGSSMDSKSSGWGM
inactive: [1] -0.094 | [2] -0.012 | [3] 0.067 | [4] -0.145 | [5] -0.041
